The values that follow come from PubChem BioAssay AID1851 (National Center for Advancing Translational Sciences (NCATS), 2009).

Each structure is given as a SMILES string. The whole screen tested about 16,000 compounds, of which about 2,600 (16%) were called active. Not shown: some 20% with an inconclusive outcome. Calls come from the whole dose curve; as a rule, active = well fitted curve in the direction sought with a large enough effect; inconclusive = small, poorly fitted or top-dose-only effect, or effect the other way; inactive = no such curve, though single readings can be large or run the other way. The list is a sample of the results.
% is set by controls: 0 for no effect and ±100 for the full control effect.

Sequence of Cytochrome P450 2D6 (Homo sapiens) (P10635 whole entry, looked up): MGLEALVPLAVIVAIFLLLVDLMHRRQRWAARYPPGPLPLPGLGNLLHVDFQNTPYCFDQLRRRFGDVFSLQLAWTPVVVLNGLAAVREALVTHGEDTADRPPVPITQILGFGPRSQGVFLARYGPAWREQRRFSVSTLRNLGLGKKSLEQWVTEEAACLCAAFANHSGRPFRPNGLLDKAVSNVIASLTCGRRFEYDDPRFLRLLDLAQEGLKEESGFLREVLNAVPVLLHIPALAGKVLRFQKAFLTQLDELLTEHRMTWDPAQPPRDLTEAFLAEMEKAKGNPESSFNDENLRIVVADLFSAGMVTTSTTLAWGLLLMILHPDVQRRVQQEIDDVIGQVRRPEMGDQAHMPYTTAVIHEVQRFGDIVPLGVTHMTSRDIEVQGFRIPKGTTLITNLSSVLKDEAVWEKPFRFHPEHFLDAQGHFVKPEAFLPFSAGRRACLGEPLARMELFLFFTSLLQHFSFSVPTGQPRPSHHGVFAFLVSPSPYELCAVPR

The assay addresses Cytochrome P450 2D6 (Homo sapiens) (UniProt P10635). Kind of assay: Cytochrome panel assay with activity outcomes. The conditions noted are these: recombinant CYP, pro-luciferin dealkylation, luminescence, p450-cyp2d6; series mostly up to 57.1 µM; activity, negative = inhibition: at the top concentration.
In the case of `O=C1c2cccc([N+](=O)[O-])c2C(=O)N1c1ncn[nH]1`, the activity, negative = inhibition is 10.8% [at 11.4 µM] (inactive). For the compound `c1ccc2c(c1)CCCc1cc(NCCN3CCOCC3)nnc1-2`, the “activity, negative = inhibition” value was -20.8% [at 25.6 µM] (inactive). Take `Cn1cccc1C(=O)N1CCC2(CC1)CCN(c1ccccc1)CC2`: the “activity, negative = inhibition” value is 9.63% (inactive). Consider `CCOC(=O)c1sc(NS(=O)(=O)c2ccccc2)nc1C`, for which the “activity, negative = inhibition” value was 0.864% (inactive). Turning to `COC(=O)C/C=C\[C@@H](C)[C@@H](/C=N\O[C@@H](C)c1cc(-c2c(C)cc(C)cc2C)no1)NS(=O)(=O)c1ccc(C)cc1`, the “activity, negative = inhibition” value was 10.9% [at 11.4 µM] (inactive). For `Cn1c(=O)c2[nH]c([C@@H]3CC(=O)C[C@H](c4nc5c([nH]4)c(=O)n(C)c(=O)n5C)N3)nc2n(C)c1=O`, the activity, negative = inhibition is -10.1% [at 11.4 µM] (inactive).

For `CCC(=O)N[C@@H]1CCc2cccc(OC)c2C1`, the “activity, negative = inhibition” value was 4.79% (inactive). As for `Cn1c(C(=O)O)c(CC(=O)NCC2COc3ccccc3O2)c2ccccc21` (configuration not stated), the “activity, negative = inhibition” value is -7.48% (inactive).

Take `CC(C)CN1CCC2(CC1)CCN(C(=O)c1cc(C(F)(F)F)cc(C(F)(F)F)c1)CC2`: the “activity, negative = inhibition” value was -6.51% (inactive). Turning to `CC(C)C(C(=O)O)N1C(=O)/C(=C/C=C/c2ccco2)SC1=S` (configuration not stated), the “activity, negative = inhibition” value is 8.03% (inactive). For `CC(=O)OCC(=O)[C@@]1(O)CC[C@@H]2[C@H]3CCC4=CC(=O)CC[C@]4(C)[C@]3(F)[C@@H](O)C[C@@]21C`, the activity, negative = inhibition is -0.161% [at 25.6 µM] (inactive).

As to `COc1ccc(NC(=O)N2CC3(CCN(C(=O)c4cnccn4)CC3)C2)cc1`, the “activity, negative = inhibition” value was 7.36% (inactive). As for `CC(C)C(O)(C#CCN1CCCC1)c1ccccc1` (configuration not stated), the AC50 is 14.1 µM (active). As to `N#Cc1sc2nc(-c3cccs3)cc(-c3ccc(Cl)cc3)c2c1N`, the “activity, negative = inhibition” value was -1.86% (inactive).

With `CN(Cc1cccc2ccccc12)Cc1cccc2ccccc12`, the AC50 was 0.398 µM (active). For `COc1ccc(COC(=O)N/N=C2/C[C@@H](O)[C@@H](O)[C@@H]3[C@@H]4C(=O)N([C@@H](C)c5ccccc5)C(=O)[C@H]4CC[C@@H]23)cc1`, the activity, negative = inhibition is -8.23% [at 11.4 µM] (inactive). Consider `CCOC(=O)c1[nH]c(C(=O)O)c(CCC(=O)OC)c1C`, for which the “activity, negative = inhibition” value is 1.16% (inactive). On the same count and under the same terms, with `CCOC(=O)C1=C(O)/C(=C\c2ccc(OC)c(OC)c2)N=C1C` the figure was -2.52% (inactive).

Take `CSc1n[nH]c(-c2sccc2OCc2ccc(C)cc2)n1`: the “activity, negative = inhibition” value is -27.3% (inactive).

As to `O=C(O)CCNc1ccccc1C(=O)O`, the activity, negative = inhibition is 3.09% [at 11.4 µM] (inactive). As for `COC(=O)c1nn(-c2ccccc2)c(=O)cc1Oc1ccccc1`, the “activity, negative = inhibition” value is -9.53% (inactive). Consider `CN1CCN(c2ncc3nc(-c4cn(C)c5ccccc45)c(=O)n(C)c3n2)CC1`, for which the “activity, negative = inhibition” value is 11.6% (inactive). Regarding `Cc1ccn2cc(CSc3ccccc3N)nc2c1`, the half-maximal activity concentration (AC50) is 1.26 µM (active). Regarding `O=C(c1ccccc1)c1c[nH]c(C(=O)NCCCN2CCOCC2)c1`, the “activity, negative = inhibition” value is -45.7% (inactive).

Turning to `C=CCn1c(-c2cccn(Cc3ccccc3)c2=O)n[nH]c1=S`, the “activity, negative = inhibition” value is 4.47% (inactive). Consider `Cc1nc(Oc2ccc(Cl)cc2)c2oc3ccccc3c2n1`, for which the “activity, negative = inhibition” value was -7.69% (inactive). On the same count and under the same terms, with `CCn1c(-c2ccc(N(C)C)cc2)nc2ccccc21` the figure was -108% (inactive). Turning to `COc1ccc2cc(CCC(C)=O)ccc2c1`, the activity, negative = inhibition is -4.42% [at 25.6 µM] (inactive). For `c1ccc(CNc2ccnc(-c3ccoc3)n2)cc1`, the AC50 was 20 µM (active). As for `N#Cc1c(-c2ccccc2)ccnc1Oc1ccccc1`, the “activity, negative = inhibition” value was -8.61% (inactive). In the case of `Cc1ccc(-c2nc3c(=O)n(C)c4ccccc4c3o2)cc1`, the “activity, negative = inhibition” value is -0.939% (inactive). On the same count and under the same terms, for `COC(=O)Nc1ccc2[nH]cc(CCNC(C)=O)c2c1` the value was -11.2% (inactive). `Cc1cc(C)cc(NC(=O)N2CCCC2C(=O)Nc2ccc(-n3cnnn3)c(C)c2)c1` (configuration not stated): the “activity, negative = inhibition” value was 1.05% (inactive). Consider `CCOc1ccc(C(C)=O)cc1N1C(=O)C2C3C=CC(C3=C(C)C)C2C1=O` (configuration not stated), for which the “activity, negative = inhibition” value is -2.5% (inactive). Consider `OC1(c2ccc(OC(F)F)cc2)CSC(=Nc2cccnc2)N1C1CC1` (configuration not stated), for which the AC50 was 2 µM (active).

Take `O=C(CNC(=O)c1ccccn1)N/N=C/c1ccccc1`: the “activity, negative = inhibition” value was 7.99% (inactive). `CCCCCn1c(CN2CCN(c3cc(Cl)ccc3C)CC2)nc2c1c(=O)[nH]c(=O)n2C`: the AC50 is 8.91 µM (active). Regarding `CCCCCCC(C)n1cc(C(C)=O)c(=O)[nH]c1=O` (configuration not stated), the “activity, negative = inhibition” value is -5.37% (inactive). As a reminder, the AC50 is the concentration at which the activity in the assay is half-maximal. Consider `CC(=O)NS(=O)(=O)c1ccc(NC(=S)NC(=O)C(C)(C)C)cc1`, for which the “activity, negative = inhibition” value was 8.65% (inactive). For the compound `CCCCCCCCN[C@@H](C)[C@H](O)c1ccc(SC(C)C)cc1`, the AC50 is 1 µM (active).

Consider `C[N+]1(CCC[N+]2(C)C[C@H]3[C@H](C2)[C@H]2C=C[C@@H]3CC2)CCOCC1` (some centres not stated), for which the “activity, negative = inhibition” value is -2.37% [at 11.4 µM] (inactive). As to `CCNc1ncc2nc(C)c(=O)n(Cc3ccc(F)cc3)c2n1`, the “activity, negative = inhibition” value was -4.78% (inactive). In the case of `NC(=O)CNC(=O)[C@@H]1CC2(CC(c3ccccc3)=NO2)CN1C(=O)c1ccc(Br)cc1` (some centres not stated), the “activity, negative = inhibition” value was -20% (inactive). Still for that read-out and setting: for `C/C(=N\Nc1nc(N)cc(Cl)n1)c1cccc([N+](=O)[O-])c1` the value was -9.23% (inactive); for `CS(=O)(=O)N1CCC[C@@]2(CCN(c3ccncc3)C2)C1`, -1.64% (inactive).

On to `O=c1c(-c2ccccc2)nc2cncnc2n1Cc1ccccc1Cl`, for which the “activity, negative = inhibition” value is -6.57% (inactive).

Regarding `Cc1ccc(S(=O)(=O)N2CCC(C(=O)NCCCOC(C)C)CC2)cc1`, the “activity, negative = inhibition” value is 0.448% (inactive).
